In PubChem BioAssay AID1159580 (chemical genetic matrix, 2015):
Values joined by “and” are separate entries in the source; they are usually repeats but may differ in a detail not shown here. Equal entries are not always repeated. Hit rate of the full screen: of about 5,500 compounds, about 2,000 (36%) were called active. About 18% were inconclusive and are not listed. No stated cut-off is given here; in the data, active means normalized growth mostly below about 0.91 (no sharp cut-off); inconclusive means no clear call, values can overlap the other calls; inactive means mostly above about 0.92. This is one part of the list.

Assay: chemical genetic growth profiling, strain panel (AID 1159580);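 further: tested at 20 µM; growth read once vehicle control cultures reached saturation at 30 °C; 1 = growth at the plate median or of vehicle wells; lower values mean less growth of the strain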
Details: S. cerevisiae deletion strains, growth OD

Measured: normalized growth

COC(=O)C(O)c1ccccc1 (stereo unspecified)
inactive: locus YAL021C, strain ccr4, active compounds read low 1.02 | locus YAL026C, strain drs2, active compounds read low 1.01 | locus YAL030W, strain snc1, active compounds read low 0.984 | locus YBL061C, strain skt5, active compounds read low 0.996 | locus YBR009C, strain hhf1, active compounds read low 1.01 | locus YBR021W, strain FUR4, active compounds read low 1.06 | locus YBR023C, strain chs3, active compounds read low 1.01 | locus YBR171W, strain sec66, active compounds read low 0.99 | locus YBR229C, strain ROT2, active compounds read low 0.999 | locus YBR231C, strain swc5, active compounds read low 0.961 | locus YBR279W, strain paf1, active compounds read low 0.999 | locus YCL011C, strain gbp2, active compounds read low 1.02 | locus YCL016C, strain dcc1, active compounds read low 1.02 | locus YCL029C, strain bik1, active compounds read low 0.982 | locus YCL069W, strain vba3, active compounds read low 1 | locus YCR088W, strain abp1, active compounds read low 0.99 | locus YDL005C, strain med2, active compounds read low 0.984 | locus YDL035C, strain GPR1, active compounds read low 1.05 | locus YDL040C, strain nat1, active compounds read low 0.991 | locus YDL074C, strain BRE1, active compounds read low 1.05 | locus YDL101C, strain DUN1, active compounds read low 0.977 | locus YDL134C, strain PPH21, active compounds read low 0.964 | locus YDL185W, strain tfp1, active compounds read low 0.949 | locus YDL192W, strain arf1, active compounds read low 1.01 | locus YDR001C, strain nth1, active compounds read low 0.99 | locus YDR069C, strain doa4, active compounds read low 0.996 | locus YDR101C, strain arx1, active compounds read low 1.05 | locus YDR137W, strain rgp1, active compounds read low 1.01 | locus YDR159W, strain sac3, active compounds read low 0.973 | locus YDR162C, strain NBP2, active compounds read low 0.975 | locus YDR195W, strain ref2 0.909 | locus YDR297W, strain sur2, active compounds read low 0.992 | locus YDR318W, strain mcm21, active compounds read low 0.985 | locus YDR334W, strain swr1, active compounds read low 0.98 | locus YDR335W, strain msn5, active compounds read low 1.01 | locus YDR388W, active compounds read low 0.973 | locus YDR392W, strain spt3, active compounds read low 1.02 | locus YDR502C, strain sam2, active compounds read low 0.969 | locus YEL003W, strain gim4, active compounds read low 0.99 | locus YEL037C, strain rad23, active compounds read low 0.992 | locus YEL061C, strain CIN8 (second series), active compounds read low 0.983 | locus YEL061C, strain CIN8, active compounds read low 0.991 | locus YER015W, strain faa2, active compounds read low 1.01 | locus YER016W, strain bim1, active compounds read low 0.993 | locus YER110C, active compounds read low 0.984 | locus YER111C, strain swi4, active compounds read low 0.981 | locus YER155C, strain BEM2 (second series), active compounds read low 0.978 | locus YER155C, strain BEM2, active compounds read low 0.988 | locus YER167W, strain BCK2, active compounds read low 1.01 | locus YFR010W, strain ubp6, active compounds read low 0.974 | locus YGL078C, strain dbp3, active compounds read low 0.974 | locus YGL086W, strain mad1, active compounds read low 0.996 | locus YGL167C, strain pmr1, active compounds read low 0.995 | locus YGL173C, strain kem1, active compounds read low 0.981 | locus YGL227W, strain vid30, active compounds read low 1 | locus YGL240W, strain doc1, active compounds read low 0.99 | locus YGL248W, strain PDE1, active compounds read low 0.983 | locus YGL253W, strain hxk2, active compounds read low 0.983 | locus YGR078C, strain PAC10, active compounds read low 0.974 | locus YGR135W, strain pre9, active compounds read low 0.941 | locus YGR229C, strain SMI1, active compounds read low 0.961 | locus YGR252W, strain gcn5, active compounds read low 1.02 | locus YHR013C, strain ard1, active compounds read low 1 | locus YHR027C, strain rpn1, active compounds read low 0.986 | locus YHR030C, strain SLT2, active compounds read low 1.02 | locus YHR079C, strain IRE1 (second series), active compounds read low 0.971 | locus YHR079C, strain IRE1, active compounds read low 0.996 | locus YHR094C, strain hxt1, active compounds read low 0.983 | locus YHR129C, strain ARP1, active compounds read low 0.993 | locus YHR142W, strain chs7, active compounds read low 1.02 | locus YHR200W, strain rpn10, active compounds read low 0.963 | locus YIL066C, strain RNR3, active compounds read low 1.02 | locus YIL073C, strain SPO22, active compounds read low 0.977 | locus YIL125W, strain kgd1, active compounds read low 1 | locus YIR030C, strain dcg1, active compounds read low 0.975 | locus YJL092W, strain hpr5, active compounds read low 0.991 | locus YJL095W, strain BCK1 (second series), active compounds read low 0.985 | locus YJL095W, strain BCK1, active compounds read low 0.963 and 1.01 | locus YJL115W, strain asf1, active compounds read low 0.981 | locus YJL129C, strain trk1, active compounds read low 0.992 | locus YJL134W, strain LCB3, active compounds read low 0.992 | locus YJL154C, strain vps35, active compounds read low 0.986 | locus YJL164C, strain tpk1, active compounds read low 1.03 | locus YJL166W, strain qcr8, active compounds read low 1.04 | locus YJL168C, strain set2, active compounds read low 0.976 | locus YJL187C, strain SWE1 (second series), active compounds read low 0.98 | locus YJL187C, strain SWE1, active compounds read low 0.997 | locus YJR043C, strain POL32, active compounds read low 1.09 | locus YJR066W, strain TOR1, active compounds read low 0.939 | locus YKL009W, strain mrt4, active compounds read low 1.05 | locus YKL068W, active compounds read low 0.982 | locus YKL085W, strain MDH1 (second series), active compounds read low 0.976 | locus YKL085W, strain MDH1, active compounds read low 0.976 | locus YKL160W, strain elf1, active compounds read low 1.04 | locus YKL190W, strain CNB1, active compounds read low 0.975 | locus YKR001C, strain vps1, active compounds read low 1.02 | locus YKR026C, strain gcn3, active compounds read low 0.981 | locus YKR091W, strain srl3, active compounds read low 0.993 | locus YLL001W, strain dnm1, active compounds read low 0.985 | locus YLL026W, active compounds read low 0.991 | locus YLL041C, strain sdh2, active compounds read low 1.02 | locus YLR027C, strain aat2, active compounds read low 1.02 | locus YLR039C, strain RIC1, active compounds read low 1 | locus YLR058C, strain SHM2, active compounds read low 1.01 | locus YLR102C, strain apc9, active compounds read low 0.981 | locus YLR113W, strain HOG1, active compounds read low 0.983 | locus YLR221C, strain rsa3, active compounds read low 0.999 | locus YLR258W, strain gsy2, active compounds read low 1.02 | locus YLR262C, strain YPT6 (second series), active compounds read low 1.05 | locus YLR268W, strain sec22, active compounds read low 1.03 | locus YLR320W, strain mms22, active compounds read low 0.999 | locus YLR342W, strain FKS1, active compounds read low 1 | locus YLR357W, strain rsc2, active compounds read low 0.983 | locus YLR370C, strain arc18, active compounds read low 0.994 | locus YLR371W, strain rom2, active compounds read low 0.983 | locus YLR384C, strain iki3, active compounds read low 0.98 | locus YLR418C, strain cdc73, active compounds read low 0.953 | locus YML016C, strain PPZ1, active compounds read low 0.977 | locus YML032C, strain rad52, active compounds read low 1.01 | locus YML120C, strain ndi1, active compounds read low 1.01 | locus YML124C, strain tub3, active compounds read low 0.988 | locus YMR058W, strain fet3, active compounds read low 1 | locus YMR078C, strain ctf18, active compounds read low 0.974 | locus YMR125W, strain sto1, active compounds read low 0.998 | locus YMR129W, active compounds read low 0.995 | locus YMR205C, strain PFK2, active compounds read low 1.02 | locus YMR223W, strain ubp8, active compounds read low 0.975 | locus YMR231W, strain pep5, active compounds read low 0.977 | locus YMR307W, strain GAS1, active compounds read low 1.22 | locus YNL067W, strain RPL9B, active compounds read low 0.965 | locus YNL071W, strain lat1, active compounds read low 1.01 | locus YNL153C, strain GIM3, active compounds read low 0.964 | locus YNL183C, strain NPR1, active compounds read low 0.946 | locus YNL209W, strain ssb2, active compounds read low 1.01 | locus YNL233W, strain BNI4, active compounds read low 0.993 | locus YNL248C, strain rpa49, active compounds read low 0.983 | locus YNL250W, strain rad50, active compounds read low 0.943 | locus YNL271C, strain bni1, active compounds read low 0.968 | locus YNL298W, strain CLA4, active compounds read low 0.989 | locus YNL307C, strain MCK1, active compounds read low 0.985 | locus YNL322C, strain KRE1 (second series), active compounds read low 0.992 | locus YNR049C, strain mso1, active compounds read low 0.993 | locus YNR052C, strain pop2, active compounds read low 0.975 | locus YOL012C, strain htz1 0.732 | locus YOL147C, strain pex11, active compounds read low 0.986 | locus YOR001W, strain rrp6, active compounds read low 0.964 | locus YOR061W, strain CKA2, active compounds read low 1.02 | locus YOR069W, strain VPS5, active compounds read low 0.992 | locus YOR070C, strain gyp1, active compounds read low 1.01 | locus YOR080W, strain dia2, active compounds read low 0.98 | locus YOR083W, strain WHI5, active compounds read low 1.05 | locus YOR106W, strain vam3, active compounds read low 1.02 | locus YOR136W, strain idh2, active compounds read low 0.989 | locus YOR144C, strain elg1, active compounds read low 0.998 | locus YOR184W, strain ser1, active compounds read low 1.09 | locus YOR231W, strain MKK1, active compounds read low 1.01 | locus YOR265W, strain rbl2, active compounds read low 0.998 | locus YOR270C, strain vph1, active compounds read low 1.01 | locus YOR290C, strain snf2, active compounds read low 1.06 | locus YOR316C, strain cot1, active compounds read low 0.966 | locus YPL051W, strain arl3, active compounds read low 0.979 | locus YPL078C, strain atp4, active compounds read low 1.04 | locus YPL106C, strain sse1, active compounds read low 0.997 | locus YPL240C, strain hsp82, active compounds read low 0.993 | locus YPL241C, strain CIN2, active compounds read low 0.986 | locus YPL256C, strain CLN2, active compounds read low 0.978 | locus YPR119W, strain clb2, active compounds read low 0.952 | locus YPR141C, strain kar3, active compounds read low 0.961 | locus YPR163C, strain tif3, active compounds read low 0.983 | locus YPR167C, strain met16, active compounds read low 0.979 | strain wtn01, active compounds read low 1.01
